The values that follow come from the supplement of paper PMC13380429.

Values without a mark were called inactive.

This assay concerns Vero E6 infected with SARS-CoV-2. The assay can be described thus: SARS-CoV-2 infection rate relative to infected DMSO; higher = more infection, active = 60 or less. The settings on record: 24 h.
As to `Cc1cc(OI)c(C(C)C)cc1-c1cc(C(C)C)c(OI)cc1C` [thymol-iodide] (10 µM), the SARS-CoV-2 infection rate is 104%.

For the compound `O=C(OCCN1CCOCC1)C1(c2ccccc2)CCCCC1` (10 µM), the SARS-CoV-2 infection rate is 106%.

Consider `CC(O)(C(=O)Nc1ccc(S(=O)(=O)c2ccccc2)cc1)C(F)(F)F` (configuration not stated) (10 µM), for which the SARS-CoV-2 infection rate was 78%.

Take `CN(C)/C=N/c1c(I)cc(I)c(CCC(=O)O)c1I` [iopodic-acid] (10 µM): the SARS-CoV-2 infection rate was 104%.

Regarding `C[C@H](Cn1cnc2c(N)ncnc21)OCP(=O)(O)O` [tenofovir] (10 µM), the SARS-CoV-2 infection rate is 105%.

With `C[C@H](Cc1ccc(O)c(O)c1)[C@@H](C)Cc1ccc(O)c(O)c1` [masoprocol] (10 µM), the SARS-CoV-2 infection rate was 90%.

As for `COc1cc(N)c(Cl)cc1C(=O)CCC1CCN(CCNS(C)(=O)=O)CC1` (10 µM), the SARS-CoV-2 infection rate is 97.5%.

As for `CCCN1CCO[C@@H]2c3cc(O)ccc3OC[C@H]21` (10 µM), the SARS-CoV-2 infection rate was 87%.

With `Cc1cc(OCc2nnc(SC3CCCC3)n2-c2cccnc2)ccc1-c1ccc(S(C)(=O)=O)cc1` (0.833333 µM), the SARS-CoV-2 infection rate is 100%.

With `Nc1ccc(C(=O)O)c(O)c1` [aminosalicylate] (10 µM), the SARS-CoV-2 infection rate is 106%.

For `CC(=O)NCCc1c(Cc2ccccc2)[nH]c2ccccc12` [luzindole] (10 µM), the SARS-CoV-2 infection rate was 99%.

For the compound `C[S+](CC[C@H](N)C(=O)O)C[C@H]1O[C@@H](n2cnc3c(N)ncnc32)[C@H](O)[C@@H]1O` (some centres not stated) [ademetionine] (10 µM), the SARS-CoV-2 infection rate was 96.5%.
